Values joined by “and” are separate entries in the source; they are usually repeats but may differ in a detail not shown here. Equal entries are not always repeated. Results filed as inconclusive are left out. Some compounds were tested as several samples or in several runs, with calls that do not always agree. Active and inactive are the calls of the source. The calls were made as follows: active = hit-call score of the fitted dose curve at least 0.9, where 1 is the maximum; inconclusive = response in the unintended direction; inactive = score below 0.9.

Estrogen receptor (Homo sapiens), sequence (P03372 whole entry, looked up): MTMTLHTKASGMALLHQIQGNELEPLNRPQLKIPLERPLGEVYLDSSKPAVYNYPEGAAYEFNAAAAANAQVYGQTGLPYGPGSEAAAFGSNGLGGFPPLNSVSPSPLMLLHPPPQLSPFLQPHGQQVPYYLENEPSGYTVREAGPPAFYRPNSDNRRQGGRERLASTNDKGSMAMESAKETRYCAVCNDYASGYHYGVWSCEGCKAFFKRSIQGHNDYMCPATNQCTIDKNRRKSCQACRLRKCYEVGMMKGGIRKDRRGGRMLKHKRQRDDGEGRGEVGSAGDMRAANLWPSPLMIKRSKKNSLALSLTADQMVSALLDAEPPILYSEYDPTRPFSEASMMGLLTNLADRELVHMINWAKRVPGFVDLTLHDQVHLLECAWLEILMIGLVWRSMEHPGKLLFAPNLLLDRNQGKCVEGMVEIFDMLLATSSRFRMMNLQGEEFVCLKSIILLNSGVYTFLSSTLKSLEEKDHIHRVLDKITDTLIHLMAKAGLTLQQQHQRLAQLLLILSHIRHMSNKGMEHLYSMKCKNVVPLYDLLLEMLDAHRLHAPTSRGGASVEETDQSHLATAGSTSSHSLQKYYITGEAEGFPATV
chimpanzee Androgen Receptor (AR), AR (gene 747460), sequence (O97775 whole entry, looked up): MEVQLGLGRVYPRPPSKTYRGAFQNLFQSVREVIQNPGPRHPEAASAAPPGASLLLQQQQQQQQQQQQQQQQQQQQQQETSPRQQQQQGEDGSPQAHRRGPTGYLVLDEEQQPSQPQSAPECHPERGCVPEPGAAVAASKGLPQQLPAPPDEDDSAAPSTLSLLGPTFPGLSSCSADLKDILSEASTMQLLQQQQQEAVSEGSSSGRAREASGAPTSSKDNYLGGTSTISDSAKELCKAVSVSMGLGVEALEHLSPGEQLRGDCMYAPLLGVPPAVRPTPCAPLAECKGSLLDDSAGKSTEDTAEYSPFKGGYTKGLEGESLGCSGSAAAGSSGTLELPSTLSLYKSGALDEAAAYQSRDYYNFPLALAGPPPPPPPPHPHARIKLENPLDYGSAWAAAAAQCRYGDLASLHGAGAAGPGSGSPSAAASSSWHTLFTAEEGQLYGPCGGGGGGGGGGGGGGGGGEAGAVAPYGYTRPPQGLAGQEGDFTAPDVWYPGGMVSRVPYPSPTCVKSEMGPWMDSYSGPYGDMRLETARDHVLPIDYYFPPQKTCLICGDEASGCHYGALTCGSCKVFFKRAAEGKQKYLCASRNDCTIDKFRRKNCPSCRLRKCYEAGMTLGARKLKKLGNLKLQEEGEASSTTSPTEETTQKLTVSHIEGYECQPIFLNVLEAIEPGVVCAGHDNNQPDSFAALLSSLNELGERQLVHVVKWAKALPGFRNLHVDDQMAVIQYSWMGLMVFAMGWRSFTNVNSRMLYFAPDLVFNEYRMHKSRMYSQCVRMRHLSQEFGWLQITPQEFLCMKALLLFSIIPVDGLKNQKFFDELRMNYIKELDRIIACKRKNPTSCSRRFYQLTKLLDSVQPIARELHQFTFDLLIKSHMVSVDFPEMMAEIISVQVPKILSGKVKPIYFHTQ

In one assay the target is bovine Estrogen Receptor (ER), ESR1 (gene 407238) (UniProt P49884). The assay is described as follows: NVS_NR_bER: NovaScreen (NVS) Nuclear Receptor Binding Assay for bovine Estrogen Receptor (ER) (AID 2283345).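 Also: actives lower the bound radioligand count which means they displace the ER ligand.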 An outline of the steps: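 Cell-free radioligand binding with receptor from bovine uterine membranes, read by scintillation counting 18 h after dosing. Loss of specific binding was scored against DMSO; primary screen at 25 uM in duplicate, actives then run as concentration series.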
bovine Estrogen Receptor (ER), ESR1 (gene 407238), sequence (P49884 whole entry, looked up): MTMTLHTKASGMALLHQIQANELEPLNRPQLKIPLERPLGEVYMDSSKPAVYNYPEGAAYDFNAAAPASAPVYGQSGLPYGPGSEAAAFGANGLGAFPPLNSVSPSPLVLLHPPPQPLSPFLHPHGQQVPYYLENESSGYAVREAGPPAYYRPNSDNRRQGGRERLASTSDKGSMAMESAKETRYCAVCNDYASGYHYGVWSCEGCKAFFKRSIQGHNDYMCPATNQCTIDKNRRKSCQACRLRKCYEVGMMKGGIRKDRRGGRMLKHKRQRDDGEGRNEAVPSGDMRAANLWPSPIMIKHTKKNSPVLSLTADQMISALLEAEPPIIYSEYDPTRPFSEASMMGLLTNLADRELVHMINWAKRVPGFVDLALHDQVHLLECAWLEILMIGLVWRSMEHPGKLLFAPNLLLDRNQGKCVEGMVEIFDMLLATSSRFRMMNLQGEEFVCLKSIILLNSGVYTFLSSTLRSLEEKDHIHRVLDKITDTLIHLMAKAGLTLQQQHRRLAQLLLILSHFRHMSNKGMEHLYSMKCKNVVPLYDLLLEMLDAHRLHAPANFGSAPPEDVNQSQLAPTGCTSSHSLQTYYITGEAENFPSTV
Consider `CCOC(=O)C(C)Oc1ccc(Oc2cnc3cc(Cl)ccc3n2)cc1` (stereo not given), for which the molecule was called inactive.

Regarding `C#C[C@]1(O)CC[C@H]2[C@@H]3CCC4=CC(=O)CC[C@@H]4[C@H]3CC[C@@]21CC`, the AC50 was 6.85 µM (active) and the call was inactive.

Take `CC(=O)S[C@@H]1CC2=CC(=O)CC[C@]2(C)[C@H]2CC[C@@]3(C)[C@@H](CC[C@@]34CCC(=O)O4)[C@H]12`: the molecule was called inactive.

For the molecule `CCOC(=O)COc1cc(-n2ncc(C(F)(F)F)c(C)c2=O)c(F)cc1Cl`, the molecule was classed as inactive.

Turning to `Cc1nn(C)c(Oc2ccccc2)c1C=NOCc1ccc(C(=O)OC(C)(C)C)cc1`, the call was inactive.

As to `C[C@]12CC[C@@H]3c4ccc(O)cc4C[C@@H](CCCCCCCCCS(=O)CCCC(F)(F)C(F)(F)F)[C@H]3[C@@H]1CC[C@@H]2O` (stereo not given in full), the outcome was inactive.

Another assay has as its target chimpanzee Androgen Receptor (AR), AR (gene 747460) (UniProt O97775). The assay is described as follows: NVS_NR_cAR: NovaScreen (NVS) Nuclear Receptor Binding Assay for chimpanzee Androgen Receptor (AR) (AID 2283346).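 Also: a loss of bound radioligand signal versus DMSO counts as binding.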 An outline of the steps: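 Radioligand binding to chimpanzee AR expressed in Sf9/Sf21 cells, cell-free, measured 72 h after dosing by lysate-based scintillation counting. Loss of signal vs DMSO; initial duplicate screen at 25 uM, actives retested in concentration series.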
For `CC(C)(c1ccc(O)cc1)c1ccc(O)cc1`, the AC50 was 16.5 µM (active) and 17.8 µM (active) and 25.4 µM (active).

Take `C[C@]12C[C@H](O)[C@H]3[C@@H](CCC4=CC(=O)CC[C@@]43C)[C@@H]1CC[C@@H]2C(=O)CO`: the AC50 was 4.56 µM (active).

In the case of `C=CCOC(Cn1ccnc1)c1ccc(Cl)cc1Cl` (stereo not given), the AC50 is 9.9 µM (active).

Regarding `CCOC(=O)c1ccc(O)cc1`, the result was inactive.

As to `S=C(S)NCCNC(=S)S.[Mn+2].[S-]C([S-])=NCCN=C([S-])[S-].[Zn+2]`, the AC50 was 12.5 µM (active).

In the case of `N[C@@H](Cc1cc(I)c(Oc2ccc(O)c(I)c2)c(I)c1)C(=O)O`, the outcome was inactive.

For `C#C[C@]1(O)CC[C@H]2[C@@H]3CCC4=CC(=O)CC[C@@H]4[C@H]3CC[C@@]21CC`, the AC50 was 2.29 nM (active) and 5.63 nM (active).

On to `O=C(c1ccc(O)cc1O)c1ccc(O)cc1O`, for which the AC50 was 2.73 µM (active).

For the molecule `CC(=O)S[C@@H]1CC2=CC(=O)CC[C@]2(C)[C@H]2CC[C@@]3(C)[C@@H](CC[C@@]34CCC(=O)O4)[C@H]12`, the AC50 is 6.35 nM (active) and 29.2 nM (active).

As for `C[C@]12CC[C@@H]3c4ccc(O)cc4C[C@@H](CCCCCCCCCS(=O)CCCC(F)(F)C(F)(F)F)[C@H]3[C@@H]1CC[C@@H]2O` (stereo not given in full), the AC50 was 15.5 µM (active) and the result was inactive.

Take `Oc1ccc(C(c2ccc(O)cc2)C(Cl)(Cl)Cl)cc1`: the AC50 was 6.15 µM (active).

A further assay has as its target Estrogen receptor (Homo sapiens) (UniProt P03372). The experiment in a line: NVS_NR_hER: NovaScreen (NVS) Nuclear Receptor Binding Assay for human Estrogen Receptor (ER) (AID 2283348). An outline of the steps: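 MCF7-derived receptor extract, radiolabelled ligand, competitive displacement. Read: scintillation counts at 18 h. DMSO = negative control/baseline. Primary 25 uM duplicate; follow-up concentration–response.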
With `CC(C)(c1ccc(O)cc1)c1ccc(O)cc1`, the molecule was called inactive.

For `O=C(c1ccccc1)C1CCCCC1`, the molecule was called inactive.

For the molecule `C[C@]12C[C@H](O)[C@H]3[C@@H](CCC4=CC(=O)CC[C@@]43C)[C@@H]1CC[C@@H]2C(=O)CO`, the molecule was called inactive.

In the case of `CC(=O)[C@H]1CC[C@H]2[C@@H]3CCC4=CC(=O)CC[C@]4(C)[C@H]3CC[C@]12C`, the molecule was called inactive.

Turning to `CCOC(=O)c1ccc(O)cc1`, the AC50 is 10.5 µM (active) and 4.61 µM (active); the molecule was called inactive.

On to `COc1c(Cl)ccc(Cl)c1C(=O)O`, for which the molecule was classed as inactive.

For the molecule `N[C@@H](Cc1cc(I)c(Oc2ccc(O)c(I)c2)c(I)c1)C(=O)O`, the AC50 was 7.8 µM (active) and 8.49 µM (active) and 6.72 µM (active); the outcome was inactive.

For `CC1(C)C(C=C(Cl)Cl)C1C(=O)OCc1cccc(Oc2ccccc2)c1` (stereo not given), the molecule was called inactive.

With `CCOC(=O)C(C)Oc1ccc(Oc2cnc3cc(Cl)ccc3n2)cc1` (stereo not given), the outcome was inactive.

Regarding `O=C(c1ccc(O)cc1O)c1ccc(O)cc1O`, the AC50 is 59.6 nM (active) [middle of 4 runs].

Consider `CC(=O)S[C@@H]1CC2=CC(=O)CC[C@]2(C)[C@H]2CC[C@@]3(C)[C@@H](CC[C@@]34CCC(=O)O4)[C@H]12`, for which the result was inactive.

For the molecule `CCOC(=O)COc1cc(-n2ncc(C(F)(F)F)c(C)c2=O)c(F)cc1Cl`, the result was inactive.

Turning to `Cc1nn(C)c(Oc2ccccc2)c1C=NOCc1ccc(C(=O)OC(C)(C)C)cc1`, the molecule was called inactive.

A further assay shares this target. The experiment in a line: OT_ER_ERaERa_1440: Odyssey Thera (OT) 24-hour HEK293T Protein-Complementation Assay for Estrogen Receptor-alpha/-alpha Homodimer (AID 2283349).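 Also: hits raise fluorescence above DMSO for agonists and antagonists alike.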 The method, boiled down:
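Cells (HEK293T) carrying the fragment-tagged ERα LBD (aa 310-547) pair are treated with chemical for 24 hours. Nuclear and/or cytoplasmic fluorescence is then quantified on a laser scanning cytometer. Activity is scored as signal gain against DMSO.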
Turning to `CC(C)(c1ccc(O)cc1)c1ccc(O)cc1`, the outcome was inactive.

Take `CCCCC(CC)CN1C(=O)C2C3C=CC(C3)C2C1=O` (stereo not given): the molecule was classed as inactive.

On to `O=C(c1ccccc1)C1CCCCC1`, for which the call was inactive.

In the case of `CC(C)CCCCCCc1ccc(O)cc1`, the AC50 was 2.42 µM (active).

For `COC(=O)c1ccccc1C(=O)O`, the result was inactive.

`C[C@]12C[C@H](O)[C@H]3[C@@H](CCC4=CC(=O)CC[C@@]43C)[C@@H]1CC[C@@H]2C(=O)CO`: the molecule was called inactive.

For `CC(=O)[C@H]1CC[C@H]2[C@@H]3CCC4=CC(=O)CC[C@]4(C)[C@H]3CC[C@]12C`, the outcome was inactive.

With `N#CSCSc1nc2ccccc2s1`, the molecule was called inactive.

With `CCOC(=O)c1ccc(O)cc1`, the AC50 was 47 µM (active) and 52.6 µM (active) and 67.5 µM (active); the outcome was inactive.

As for `COc1c(Cl)ccc(Cl)c1C(=O)O`, the result was inactive.

Turning to `N[C@@H](Cc1cc(I)c(Oc2ccc(O)c(I)c2)c(I)c1)C(=O)O`, the call was inactive.

As to `CC1(C)C(C=C(Cl)Cl)C1C(=O)OCc1cccc(Oc2ccccc2)c1` (stereo not given), the molecule was classed as inactive.

In the case of `CCCN(CCC)C(=O)SCC`, the molecule was called inactive.

Consider `CCOC(=O)C(C)Oc1ccc(Oc2cnc3cc(Cl)ccc3n2)cc1` (stereo not given), for which the molecule was classed as inactive.

`C#C[C@]1(O)CC[C@H]2[C@@H]3CCC4=CC(=O)CC[C@@H]4[C@H]3CC[C@@]21CC`: the AC50 was 50.7 µM (active) and the molecule was classed as inactive.

Turning to `O=C(c1ccc(O)cc1O)c1ccc(O)cc1O`, the AC50 was 7.6 µM (active) and 7.51 µM (active) and 9.91 µM (active).

Turning to `CC(=O)S[C@@H]1CC2=CC(=O)CC[C@]2(C)[C@H]2CC[C@@]3(C)[C@@H](CC[C@@]34CCC(=O)O4)[C@H]12`, the molecule was called inactive.

Regarding `CCOC(=O)COc1cc(-n2ncc(C(F)(F)F)c(C)c2=O)c(F)cc1Cl`, the result was inactive.

As to `Cc1nn(C)c(Oc2ccccc2)c1C=NOCc1ccc(C(=O)OC(C)(C)C)cc1`, the outcome was inactive.

What is called AC50 is the concentration giving half of the maximal activity seen.

(Values after PubChem BioAssay (EPA / NIEHS).)
